# Measured values taken from PubChem BioAssay AID504466 (National Center for Advancing Translational Sciences (NCATS), 2011).
# The campaign covered roughly 330,000 compounds. About 4,200 (1.3%) were called active. Not shown: some 6% with an inconclusive outcome. The full list was thinned out, with actives kept by preference. Values without a mark were called inactive. The call rests on the fitted dose curve; in most records, active means well fitted activation curve with a large enough effect; inconclusive means small, poorly fitted or top-dose-only effect; inactive means no such curve, though single readings can be large or run the other way.
# Assay: qHTS screen for small molecules that induce genotoxicity in human embryonic kidney (HEK293T) cells expressing luciferase-tagged ELG1; further: nearly all actives have a fitted effect of over 60% in size; on activity change, positive = activation: % of control where 0% means no effect
# Conditions: HEK293T ELG1-luciferase reporter, luminescence, 16 h; series mostly up to 46 µM; activity change, positive = activation: at the top concentration
# Procedure, shortened: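 Luminescence read-out: rising ELG1-luciferase signal, reflecting elevated ELG1 protein under genetic stress, flags genotoxic compounds. Cells were treated for 16 hr at 37 °C before ONE-Glo detection.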
# Potency means the concentration at half of the fitted maximal effect.
SMILES,"activity change, positive = activation [%]",Potency
CC(=O)c1ccc(S(=O)(=O)N2CCN(C(=O)/C=C/c3ccc4ccccc4n3)CC2)cc1,-6.07,–
C/C(=N\NC(=O)c1ccoc1C)c1ccccc1O,–,18.3 µM (active)
COC(=O)c1ccc(OC(=O)c2cnccn2)cc1,0.398,–
COc1ccc(NC(=O)CNc2cc(S(=O)(=O)N3CCOCC3)ccc2N2CCOCC2)c(OC)c1,5.87,–
CCOC(=O)c1cnc(SCc2nc(N)nc(Nc3ccc(OC)cc3)n2)nc1N,4.89,–
CN(CCO)c1ccc(/C=N/Nc2nncc3ccccc23)cc1,–,0.116 µM (active)
O=C(Nc1nnc(-c2ccccc2)o1)c1cccc(S(=O)(=O)N2CCOCC2)c1,-10.2,–
CCCn1nnc2sc3c(c2c1=O)CCC(C)C3 (stereo not given),–,11.6 µM (active)
O=C(Nc1ccccc1N1CCOCC1)c1csc2c1CCCC2,0.737,–
CCCCOc1ccc(-c2ncc(C(=O)OCC)c(N)n2)cc1,–,10.3 µM (active)
COc1ccccc1-c1nnc2n1N=C(c1ccc(OC(F)F)c(OCC3CC3)c1)CS2,7.86,–
CC(C)(C)OC(=O)C[C@@H]1C/C=C\C[C@H](CC(=O)N[C@@H](CO)Cc2ccccc2)C(=O)N[C@H](Cc2ccccc2)COC1=O,-0.52,–
Cn1nnnc1SCC(=O)Nc1nc2ccccc2s1,14.9,–
O=C(/C=C/c1ccc2c(c1)OCO2)NCc1cn2cc(Cl)ccc2n1,1.4,–
COc1ccccc1CNC(=O)COC(=O)c1cccs1,-1.05,–
C/C(=N\NC(=O)Cc1ccc(Cl)cc1)c1ccccn1,–,9.2 µM (active)
CC(=O)Nc1ccc(Nc2c3ccccc3nc3ccccc23)cc1,–,13 µM (active)
CC(C)NC(=O)Nc1cccc2c1O[C@H](CN(C)S(=O)(=O)c1cccs1)[C@@H](C)CN([C@H](C)CO)C2=O,-0.978,–
O=C(COC(=O)c1ccc(F)cc1)Nc1ccc2c(c1)OCO2,1.47,–
Cc1ccc(C(=O)COc2cccc(NC(=O)c3ccco3)c2)cc1,3.01,–
O=C1c2cccc3c([N+](=O)[O-])ccc(c23)C(=O)N1CC1CCCO1 (stereo not given),–,20.6 µM (active)
NS(=O)(=O)c1ccc(CNC(=S)NC(=O)c2ccco2)cc1,2.68,–

SMILES,"activity change, positive = activation [%]",Potency
CCOc1ccc2nc(C(=O)N3CCCC(C)C3)sc2c1 (stereo not given),–,10.3 µM (active)
O=C(CN1C(=O)c2cccc3cccc1c23)Nc1ccccc1,-1.63,–
O=C(CSc1nnc(-c2ccncc2)o1)Nc1cccc(Cl)c1,14.8,–
Cc1ccc(S(=O)(=O)NC[C@H]2O[C@@H](n3cnc4c(N)ncnc43)[C@H](O)[C@@H]2O)s1,4.37,–
CN(C(=O)COC(=O)Cc1ccccc1[N+](=O)[O-])C1CCS(=O)(=O)C1 (stereo not given),1.71,–
O=C(CSc1nccn1-c1cccc(F)c1)NC1CCCC1,-1.66,–
COc1cccc(C(=O)Nc2nnc(S(=O)(=O)N(C)c3ccccc3)s2)c1,-1.42,–
Cc1ccc(C)c(NC(=O)CN(C)C(=O)COc2ccc3ccccc3c2)c1,-2.21,–
Cc1ccc(S(=O)(=O)Nc2ccc(F)c(S(=O)(=O)N3CCOCC3)c2)cc1,-2.13,–
O=C(COC(=O)CN1C(=O)C2CCCCC2C1=O)Nc1ccc(F)c(F)c1F (stereo not given),1.33,–
CN(CC(=O)Nc1ccc(C(N)=O)cc1)S(=O)(=O)c1ccc2c(c1)OCCO2,-1.78,–
O=C(Nc1ccccc1)Nc1ccc(C(F)(F)F)cn1,8.04,–
O=C(COC(=O)c1cccnc1Cl)NC12CC3CC(CC(C3)C1)C2,-4.16,–
Cc1ccc(C(=O)c2c(NC(=O)c3ccncc3)sc3c2CCCC3)cc1,-5.11,–
Cc1ccc(-c2cn(S(=O)(=O)c3cccc([N+](=O)[O-])c3)nc2N)cc1,-4.12,–
Cn1cccc1C(=O)OCC(=O)c1ccc(Br)s1,17.4,–
O=C(NCCc1cccc(F)c1)C1CCCN(c2nc3ccccc3s2)C1 (stereo not given),-3.62,–
O=C(Nc1cccc(S(=O)(=O)Nc2ccc(Cl)cc2)c1)c1ccc2c(c1)OCCO2,4.3,–
CCOC(=O)N1CCC(NC(=O)c2cnn3ccccc23)CC1,-1.21,–
CCOc1ccccc1-c1cc(C(=O)N2CCOCC2)c2ccccc2n1,-7.76,–
Cc1ccccc1-n1c(C)cc(/C=C2\NC(=O)NC2=O)c1C,–,14.6 µM (active)
Cc1ccc(SCC(=O)c2cc(C)c(OC(=S)N(C)C)c(C)c2)cc1,–,7.31 µM (active)

SMILES,"activity change, positive = activation [%]",Potency
CCOC(=O)CSc1nnc(-c2ccc([N+](=O)[O-])cc2)o1,-0.612,–
CCCCCCSc1ccc(-c2nc3ccc(Cl)cn3c2NCc2ccccc2)cc1,-2.3,–
COc1ccc(OCC(=O)NNC(=O)C2CCC2)cc1,0.166,–
CCCCCCSc1ccc([C@@H]2[C@H]3C(=O)N(CC)C(=O)[C@H]3[C@]3(C(=O)OC)CCCCN23)cc1,1.28,–
Cc1cccc2c(=O)n3c(nc12)CCCCC3,-4.76,–
CCc1c(C)sc(NC(=O)c2cccs2)c1C(N)=O,–,18.4 µM (active)
COc1ccc(-c2nnc3ccc(SCc4ccccc4)nn23)cc1,-0.849,–
COc1cc(C)ccc1OCC(=O)OCC(=O)c1ccc[nH]1,3.48,–
c1ccc(Nc2nc(-c3ccncc3)cs2)nc1,–,1.46 µM (active)
COc1ccc(S(=O)(=O)N2CCOCC2)cc1NC(=O)c1ccc(OCC(C)C)c(OC)c1,-1.88,–
O=C(OCC(=O)N1CCN(c2ccccc2)CC1)c1ccc([N+](=O)[O-])s1,-2,–
CS(=O)(=O)c1ccc2nc(NC(=O)c3ccc(Cl)nc3)sc2c1,-1.91,–
COc1ccc(N=Cc2c(O)[nH]c3ccccc23)cc1OC,–,14.6 µM (active)
C=CCC[C@H](Cc1ccc(F)cc1)C(=O)OC[C@@H](NC(=O)[C@@H](CC=C)CC(=O)N[C@H](CO)Cc1ccccc1)C(C)(C)C,-8.04,–
O=C(Nc1ccc2c(c1)OCO2)c1ccc(N2C(=O)c3ccccc3C2=O)cc1,10.5,–
C=CC[C@@H](CC(=O)N[C@H](CO)Cc1ccccc1)C(=O)N[C@H](C)COC(=O)[C@@H](CC=C)Cc1ccc(F)cc1,-3.07,–
COCCOC(=O)c1[nH]c2c(c1C)C(=O)CC(c1ccc(OC)cc1)C2 (stereo not given),-0.128,–
O=C(Nc1cc(C(F)(F)F)ccc1Cl)c1cc(C2CC2)on1,-1.5,–
Nc1cccc(CCc2nc3ccccc3[nH]2)c1,11,–
Cc1ccc2c(c1)NC(=O)[C@@]1(C)[C@@H](c3ccccc3)[C@H]3COc4ccc(Cl)cc4[C@@H]3N1C2=O,-1.37,–
CC[C@]12c3[nH]c4ccc(Cl)cc4c3CCN1C(=O)[C@@H](CC(=O)NCCCOC)C[C@@H]2C(=O)N1CCN(C(=O)C2CC2)CC1,7.73,–
